Compound activity: PubChem BioAssay, National Center for Advancing Translational Sciences (NCATS)
KDM5B inh: blocks human KDM5B histone demethylase activity; Q9UGL1; KDM5B demethylase, FDH-coupled NADH fluorescence (FDH is formaldehyde dehydrogenase); Potency, µM (titrated, usually from 57.7 µM), hits mostly inhibitors; 2.6% of 220,000 active; active = well fitted inhibition curve with a large enough effect; inconclusive = small, poorly fitted or top-dose-only effect; inactive = no such curve, though single readings can be large or run the other way; also: potency is read from the fitted curve at half-maximal effect; 0% is about no effect; nearly all actives have a fitted effect of over 70% in size
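Coupled FDH/NAD⁺ fluorescence readout. KDM5BΔAP 200 nM final; compound titration, 10 min RT preincubation; substrate mix 12.5 µM H3K4me3, 25 µM 2-OG, 50 µM Fe(II), 100 µM ascorbate, 0.25 mM NAD⁺, 0.25 U/mL FDH; ΔRFU over 30 min.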
IP6K1 inh: blocks human inositol hexakisphosphate kinase 1. IP6K1 kinase, ADP-Glo luminescence, 2 h; active compounds read low. activity change, % (series mostly up to about 58 µM). 0.81% of 140,000 active. AID 1645851; in the data active = activity change below about -25%; also: % is scaled to controls: 0 for no effect and ±100 for the full control effect
Target sequence (Q92551 whole entry, looked up): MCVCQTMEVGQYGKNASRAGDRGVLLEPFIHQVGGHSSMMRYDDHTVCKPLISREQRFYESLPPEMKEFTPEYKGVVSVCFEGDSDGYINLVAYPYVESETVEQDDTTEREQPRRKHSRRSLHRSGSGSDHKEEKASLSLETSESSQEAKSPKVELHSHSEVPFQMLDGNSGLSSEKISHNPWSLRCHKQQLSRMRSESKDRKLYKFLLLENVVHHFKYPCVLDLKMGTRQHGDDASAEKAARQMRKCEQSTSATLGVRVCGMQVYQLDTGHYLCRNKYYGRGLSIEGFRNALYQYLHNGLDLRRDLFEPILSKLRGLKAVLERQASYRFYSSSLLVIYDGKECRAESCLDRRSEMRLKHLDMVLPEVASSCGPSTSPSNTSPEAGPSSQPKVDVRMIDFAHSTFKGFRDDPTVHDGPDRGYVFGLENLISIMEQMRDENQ
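ADP-Glo luminescence measures ADP made by human IP6K1 during a 2 h RT reaction with ATP/IP6 (mix at 1.3 mM/130 uM); top library doses 57.5 and 19.1 uM final.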
Starred values were filed as active, the others as inactive; i = inactive; ? = inconclusive; nt = not tested or not shown. In the library only some 2.8% were active in any assay of this set; here they are far more common.

SMILES | KDM5B inh | IP6K1 inh
Cc1ccc([S+](=O)([O-])NC2CCN(c3nc4ncccc4o3)CC2)cc1 | ? | 1
CC(C)C(=O)N1Cc2ccccc2CC2(CCCN2Cc2ccncc2)C1 (stereo unspecified) | 56µM* | -7
CCOC(=O)c1ccc(NC(=O)C2CC(=O)N(c3n[nH]c4ccccc34)C2)cc1 (stereo unspecified) | 28µM* | -1
COc1cccc([S+](=O)([O-])N2CCC(C(=O)N3CCC(N4Cc5cccn5C4=O)CC3)CC2)c1 | nt | 15
CC#CC(=O)Nc1ccc2ncnc(Nc3cccc(Br)c3)c2c1 | nt | 2
COc1nccnc1NC1CCN(C(=O)c2cnn3cccnc23)CC1 | ? | -2
CCOc1ccc(N(C(C)C(=O)NCc2ccc(Cl)cc2Cl)S(C)(=O)=O)cc1 (stereo unspecified) | i | nt
N#Cc1ccc([S+](=O)([O-])N2CCC3(CC2)OCCN(CC2CCOCC2)C3=O)cc1 | 32µM* | -3
Cc1cccc(-c2nocc2CCC(=O)NC2CCN(Cc3ccccc3)CC2)c1 | i | 13
O=C(NCc1ccc(F)cc1)C1CCN(c2nc3ncccc3o2)CC1 | nt | 3
O=C(NCc1cccnc1)c1nc(-c2ccccc2)c2ccccn12 | i | 8
Cc1ccc(NS(=O)(=O)c2ccc3[nH]c4c(c3c2)CCCCCC4)cc1Cl | ? | 6
O=C(NC1CCCC1)C1(c2cccc(C(F)(F)F)c2)CCCC1 | i | nt
COc1ccc(Nc2cc3c(cn2)CN(Cc2ccncc2)CCN3)cn1 | i | -9
CCOCCC(=O)NCc1ccc(OC)cc1 | i | nt
O=C(NC1CCCC1)C1=Cc2cc(Cl)ccc2OC=C1 | i | nt
CCOc1ccc(NS(=O)(=O)c2ccc(C(=O)NC3CCN(S(C)(=O)=O)CC3)cc2)cc1 | i | nt
COCCNC(=O)c1nc2c(o1)CCN(Cc1cccc(F)c1F)CC2 | ? | 6
Cn1ncc2c(C(=O)N3CCN(Cc4ccccc4)CC3)cc(-c3ccc(C(F)(F)F)cc3)nc21 | nt | -7
CCOc1ccc(-c2cc3c(=O)n(CCNC(=O)c4cccc(N(C)C)c4)ccn3n2)cc1 | 32µM* | -10
COc1ccccc1-c1cnc(Nc2ccc(CN3CCN(C)CC3)cc2)c2c1CCO2 | 35µM* | -2
CC1(COc2ccccc2)COc2ccc(C(=O)N3CCN(c4ccccn4)CC3)cc2N1 (stereo unspecified) | ? | 1
CC(C)Cn1c(=O)c(C(=O)N2CCN(C(=O)c3ccccc3)CC2)nc2cccnc21 | nt | -5
CCCn1cc(-c2ccnc(NC3CCN(Cc4cccnc4)CC3)n2)c(C)n1 | 32µM* | -3
O=C(Cc1ccccn1)N1CCCN(c2nc3ncccc3o2)CC1 | i | -3
SMILES | KDM5B inh | IP6K1 inh
COC[C@@H]1CN(c2ncccn2)C[C@H]1C(=O)NCc1c(C)n[nH]c1C | 28µM* | 0
O=C(Nc1ccc(F)c(F)c1)c1cc2n(n1)CC(c1ccc(Cl)cc1)OC2 (stereo unspecified) | i | 29
CC(C)(C)c1noc(CN2CCN(C(=O)c3cccs3)CC2)n1 | i | nt
Cc1cc2cccc(-c3nc(C4CCOC4)no3)c2o1 (stereo unspecified) | 22µM* | 8
CC(Nc1ccc([N+](=O)[O-])cn1)c1nc2ccccc2n1C(F)F (stereo unspecified) | i | nt
CNC(=O)C1(C)CN(Cc2ccccc2)Cc2ccc(Nc3ccccc3)nc21 (stereo unspecified) | 35µM* | -2
O=C1COc2ccc(N3CCOCC3)nc2CN1Cc1ccc(F)cc1 | ? | -2
COC[C@@H]1CN(Cc2ccc(F)cc2Cl)C[C@H]1C(=O)NC1CC1 | i | 4
CCC(C)NC(=O)c1ccc(-c2cccc(C#N)c2)o1 (stereo unspecified) | 25µM* | 13
COCCN1Cc2ccc(NCc3ccccc3)nc2C(C)(C(=O)Nc2ccc(F)cc2)C1 (stereo unspecified) | ? | 8
C=CCSC1=N/C(=C\c2ccc(C(C)C)cc2)C(=O)S1 | i | nt
CCSc1nc(C)cc(C(F)(F)F)c1C#N | i | nt
O=C(NCCc1ccc(Cl)cc1)c1nc(-c2ccsc2)c2ccccn12 | 22µM* | 14
Cc1ccc2c(c1)-c1c(c(C(=O)NCc3ccc(F)cc3)nn1C)CS2 | i | nt
Cc1ccccc1Cc1noc(-c2nc(-c3ccc4c(c3)OCO4)no2)n1 | 28µM* | 2
Cc1ccccc1-n1cc(-c2ccnc(NC(C)Cc3ccncc3)n2)cn1 (stereo unspecified) | 25µM* | -8
CSc1cccc(NC(=O)CCc2ncc(-c3ccc(F)cc3F)o2)c1 | i | nt
Fc1cc(Nc2ncc(-c3ccccc3)c3c2OCC3)cc(N2CCOCC2)c1 | 13µM* | -10
CC(C)CCOC(=O)C(C)Oc1ccc2c(=O)c(-c3ccccc3Cl)coc2c1 (stereo unspecified) | i | nt
O=C(Cc1cccc(F)c1)N1CCCC(Cc2nc(C3CCOCC3)no2)C1 (stereo unspecified) | 28µM* | 0
CC(C)c1noc(-c2cccn3c(CNC(=O)c4cc5ccccc5[nH]4)nnc23)n1 | ? | 6
CN(C)C[C@@H]1CN(c2ncccn2)C[C@H]1NC(=O)Cc1ccsc1 | 22µM* | 0
CC1Cc2cc(-c3ccnc4ncnn34)ccc2O1 (stereo unspecified) | 28µM* | -4
CCCN(Cc1cc(=O)[nH]c2ccccc12)C(=O)C(C)C | i | nt
CCc1cccc(NC(=O)Cn2c(=O)cc(C(=O)NC)c3ccccc32)c1 | i | nt
SMILES | KDM5B inh | IP6K1 inh
O=C(NC1CC1)c1nc(-c2ccc(F)cc2)c2ccccn12 | 32µM* | 4
CCNC(=O)N1CC(Oc2cccc(-c3nc(-c4ccccc4)no3)c2)C1 | i | 4
O=C(NCc1ccc(F)cc1)c1ccc2nccn2c1 | 28µM* | 1
CCOC(=O)c1ccc2ncc(C(=O)OCC)c(NCCCO)c2c1 | i | nt
O=C(CC12CC3CC(CC(C3)C1)C2)NCC(=O)OCC(=O)N1CC(=O)Nc2ccccc21 | i | nt
CC(NCC(C#N)CCC#N)c1cccc(Br)c1 (stereo unspecified) | i | nt
O=C(Cc1ccc2c(c1)OCO2)N1CCNc2cnc(Nc3cccc(C(F)(F)F)c3)nc2C1 | 14µM* | -9
CN(C)CCCNc1nc(-c2ccccc2)nc2ccccc12 | i | nt
O=C(Nc1ccc(Cl)cc1)N1CCN(c2ccc3nnc(C4CC4)n3n2)CC1 | nt | 7
CCc1nc2c(NS(=O)(=O)c3cccnc3)cccn2n1 | i | 26
CS(=O)(=O)Oc1ccc2c(c1)O/C(=C\c1ccc(-c3ccccc3)cc1)C2=O | i | nt
N#C/C(=C\c1ccc(O)c(I)c1)c1nc2ccccc2[nH]1 | i | nt
